“And” between values parts separate entries of the source, which are not always exact repeats. Equal values may be shown once. Results filed as inconclusive are left out. The source made the active and inactive calls. Unless noted, the call rests on the fitted dose curve; in most records, active means well fitted curve in the direction sought with a large enough effect in the repeat runs; inconclusive means weak or mixed curves; inactive means no such curve, though single readings can be large; an effect the other way counts as inactive or inconclusive.
Tests used:
[1] = target: Aryl hydrocarbon receptor (Homo sapiens) (UniProt P35869); experiment: qHTS assay to identify small molecule that activate the aryl hydrocarbon receptor (AhR) signaling pathway (AID 743085); further: nearly all actives have a fitted effect of over 15% in size; further: potency means the concentration at half of the fitted maximal effect;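 on activation: HG2L7.5c1 human HepG2 liver cells with stably integrated DRE-driven firefly reporter; series mostly up to about 70 µM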
Sequence of Aryl hydrocarbon receptor (Homo sapiens) (P35869 whole entry, looked up): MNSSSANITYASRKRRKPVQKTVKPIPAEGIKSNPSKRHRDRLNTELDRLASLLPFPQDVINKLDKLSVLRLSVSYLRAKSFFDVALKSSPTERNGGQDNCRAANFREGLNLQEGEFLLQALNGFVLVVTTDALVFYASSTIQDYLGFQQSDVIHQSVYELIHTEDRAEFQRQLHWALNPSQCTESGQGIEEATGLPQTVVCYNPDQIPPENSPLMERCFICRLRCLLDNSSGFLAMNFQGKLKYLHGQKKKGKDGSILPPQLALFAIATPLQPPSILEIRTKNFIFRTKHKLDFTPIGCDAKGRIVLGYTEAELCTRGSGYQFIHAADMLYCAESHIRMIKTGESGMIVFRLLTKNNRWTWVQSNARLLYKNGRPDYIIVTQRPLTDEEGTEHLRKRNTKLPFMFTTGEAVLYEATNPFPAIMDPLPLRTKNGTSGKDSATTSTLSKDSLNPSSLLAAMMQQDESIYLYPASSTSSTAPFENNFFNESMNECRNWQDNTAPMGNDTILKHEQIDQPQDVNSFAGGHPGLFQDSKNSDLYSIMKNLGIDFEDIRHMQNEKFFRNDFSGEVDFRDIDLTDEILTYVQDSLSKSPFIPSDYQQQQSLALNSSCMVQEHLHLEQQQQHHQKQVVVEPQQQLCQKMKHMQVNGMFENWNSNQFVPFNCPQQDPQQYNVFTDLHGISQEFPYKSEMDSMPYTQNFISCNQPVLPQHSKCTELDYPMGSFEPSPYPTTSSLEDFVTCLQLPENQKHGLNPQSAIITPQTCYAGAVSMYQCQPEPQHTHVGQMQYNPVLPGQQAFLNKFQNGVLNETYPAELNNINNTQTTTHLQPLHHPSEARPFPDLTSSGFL
Procedure, shortened: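 Steps: seed HepG2-AhR-luc cells; allow 5 h at 37C; pin-transfer test compound or vehicle; incubate 24 h at 37C; add viability dye (30 min, 37C) and read fluorescence; add luciferase substrate (30 min, RT) and read luminescence.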

[2] = qHTS assay to identify small molecule that activate the aryl hydrocarbon receptor (AhR) signaling pathway - cell viability counter screen (AID 743086); further: nearly all actives have a fitted effect of over 45% in size; further: potency means the concentration at half of the fitted maximal effect
Procedure, shortened: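 Cytotoxicity counter screen: CellTiter-Fluor signal (30 min, 37 C) in 4000 HepG2 cells/well carrying the DRE-luciferase reporter, following 24 h compound exposure at 37 C.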

[3] = target: Peroxisome proliferator-activated receptor gamma (Homo sapiens) (UniProt P37231); experiment: qHTS assay to identify small molecule agonists of the peroxisome proliferator-activated receptor gamma (PPARg) signaling pathway (AID 743094; active means well fitted activation curve with a large enough effect in the signal ratio in the repeat runs, not every such curve was filed as active; the % refers to the signal ratio)
Sequence of Peroxisome proliferator-activated receptor gamma (Homo sapiens) (P37231 whole entry, looked up): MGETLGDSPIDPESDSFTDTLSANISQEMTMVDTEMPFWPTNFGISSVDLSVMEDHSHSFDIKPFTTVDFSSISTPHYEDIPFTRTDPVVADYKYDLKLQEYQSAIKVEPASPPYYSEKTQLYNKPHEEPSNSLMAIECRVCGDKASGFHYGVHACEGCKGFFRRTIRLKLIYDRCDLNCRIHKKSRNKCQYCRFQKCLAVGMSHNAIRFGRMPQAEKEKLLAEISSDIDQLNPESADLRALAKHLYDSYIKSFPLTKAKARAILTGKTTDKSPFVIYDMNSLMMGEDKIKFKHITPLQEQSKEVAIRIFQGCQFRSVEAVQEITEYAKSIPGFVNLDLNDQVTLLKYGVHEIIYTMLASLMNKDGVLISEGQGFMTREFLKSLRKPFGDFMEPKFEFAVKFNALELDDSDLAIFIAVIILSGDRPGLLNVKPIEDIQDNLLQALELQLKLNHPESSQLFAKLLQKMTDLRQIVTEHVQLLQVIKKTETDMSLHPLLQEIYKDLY
Procedure, shortened: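 Agonism was assessed in a beta-lactamase reporter system, HEK293H cells with a stably integrated UAS-bla construct under PPARg control; the 17 h treatment at 37C preceded a 1 h room-temperature FRET substrate read.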

[4] = qHTS assay for small molecule activators of the heat shock response signaling pathway - cell viability counter screen (AID 743209); further: nearly all actives have a fitted effect of over 50% in size; further: potency means the concentration at half of the fitted maximal effect
Procedure, shortened: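 Compounds dissolved in DMSO were added to overnight-plated HSE-bla HeLa cells and left 5 h at 37 C. Cell viability was quantified by luminescence using CellTiter-Glo.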

[5] = qHTS assay for small molecule activators of the heat shock response signaling pathway (AID 743210; active means well fitted activation curve with a large enough effect in the signal ratio in the repeat runs, with a control signal flat, not every such curve was filed as active; the % refers to the signal ratio; further: series mostly up to about 63 µM)
Procedure, shortened: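 Compound exposure lasted 5 h at 37 C in HeLa cells carrying a heat-shock-element-driven beta-lactamase reporter. Read-out: fluorescence intensity after 2.5 h room-temperature loading with LiveBLAzer B/G FRET substrate.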

[6] = qHTS assay to identify small molecule agonists of the peroxisome proliferator-activated receptor delta (PPARd) signaling pathway - cell viability counter screen (AID 743211); further: nearly all actives have a fitted effect of over 55% in size; further: potency means the concentration at half of the fitted maximal effect
Procedure, shortened: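 Viability of GeneBLAzer PPARd UAS-bla HEK293H cells was assessed after 17 h compound incubation at 37C, using CellTiter-Glo reagent added after the reporter read and luminescence recorded 30 min later.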

[7] = qHTS assay to identify small molecule agonists of the farnesoid-X-receptor (FXR) signaling pathway - cell viability counter screen (AID 743218); further: nearly all actives have a fitted effect of over 45% in size; further: potency means the concentration at half of the fitted maximal effect
Procedure, shortened: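 Quantitative HTS counter screen measuring ATP-based viability via CellTiter-Glo luminescence in HEK 293T cells carrying a UAS-driven beta-lactamase reporter, after 16 h compound exposure at 37 C.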

[8] = target: Bile acid receptor (Homo sapiens) (UniProt Q96RI1); experiment: qHTS assay to identify small molecule agonists of the farnesoid-X-receptor (FXR) signaling pathway (AID 743220; active means well fitted activation curve with a large enough effect in the signal ratio in the repeat runs, not every such curve was filed as active; the % refers to the signal ratio)
Sequence of Bile acid receptor (Homo sapiens) (Q96RI1 whole entry, looked up): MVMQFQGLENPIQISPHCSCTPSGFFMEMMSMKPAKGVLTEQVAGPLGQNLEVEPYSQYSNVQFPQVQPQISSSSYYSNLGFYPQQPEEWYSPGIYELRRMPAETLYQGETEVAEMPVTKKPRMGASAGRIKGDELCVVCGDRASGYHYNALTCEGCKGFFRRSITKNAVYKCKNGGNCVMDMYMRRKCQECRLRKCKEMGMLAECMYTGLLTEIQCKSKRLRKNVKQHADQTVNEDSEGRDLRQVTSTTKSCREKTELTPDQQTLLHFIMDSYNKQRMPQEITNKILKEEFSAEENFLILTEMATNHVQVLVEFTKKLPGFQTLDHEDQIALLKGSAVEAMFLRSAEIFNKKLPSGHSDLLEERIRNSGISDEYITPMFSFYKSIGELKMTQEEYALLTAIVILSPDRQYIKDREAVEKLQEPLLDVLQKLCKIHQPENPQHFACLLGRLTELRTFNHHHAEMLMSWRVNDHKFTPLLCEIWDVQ
Procedure, shortened: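 FXR-UAS-bla HEK 293T cells carrying a UAS-driven beta-lactamase reporter were plated for 5 h at 37C/5% CO2, then exposed to DMSO-dissolved Tox21 10K compounds for 16 h at 37C. A LiveBLAzer B/G FRET substrate was loaded for 2 h at room temperature before fluorescence reading.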

[9] = target: Vitamin D3 receptor (Homo sapiens) (UniProt P11473); experiment: qHTS assay to identify small molecule agonists of the vitamin D receptor (VDR) signaling pathway (AID 743222; calls by dose curve)
Sequence of Vitamin D3 receptor (Homo sapiens) (P11473 whole entry, looked up): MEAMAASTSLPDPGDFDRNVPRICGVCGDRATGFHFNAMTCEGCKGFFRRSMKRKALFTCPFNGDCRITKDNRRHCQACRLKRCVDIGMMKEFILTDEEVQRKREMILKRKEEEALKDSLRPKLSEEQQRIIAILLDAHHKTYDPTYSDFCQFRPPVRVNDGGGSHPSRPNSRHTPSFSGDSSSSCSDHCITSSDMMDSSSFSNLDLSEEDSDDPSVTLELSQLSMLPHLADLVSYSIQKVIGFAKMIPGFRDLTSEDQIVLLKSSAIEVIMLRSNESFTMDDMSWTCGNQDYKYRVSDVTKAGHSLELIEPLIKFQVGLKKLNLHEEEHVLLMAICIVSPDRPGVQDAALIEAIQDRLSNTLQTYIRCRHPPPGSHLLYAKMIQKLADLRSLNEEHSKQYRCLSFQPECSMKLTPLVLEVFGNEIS
Procedure, shortened: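 Tox21 cell reporter format: VDR-bla line, 16 h compound exposure in 5% CO2 at 37C, then fluorescence intensity after 2 h with LiveBLAzer B/G FRET substrate.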

[10] = qHTS assay to identify aromatase inhibitors - cell viability counter screen (AID 743084);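 further: cells stimulated with testosterone during compound exposure; nearly all actives have a fitted effect of over 55% in size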; further: potency means the concentration at half of the fitted maximal effect
[11] = qHTS assay to identify small molecule antagonists of the peroxisome proliferator-activated receptor gamma (PPARg) signaling pathway - cell viability counter screen (AID 743194); further: nearly all actives have a fitted effect of over 55% in size; further: potency means the concentration at half of the fitted maximal effect
Procedure, shortened: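 Viability was measured as CellTiter-Glo luminescence in GeneBLAzer PPARg UAS-bla HEK293H cells. These cells had been exposed 17 h at 37 C to compounds together with rosiglitazone at 50 nM final, with the beta-lactamase readout taken in the same wells.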

[12] = qHTS assay for small molecule agonists of the antioxidant response element (ARE) signaling pathway - cell viability counter screen (AID 743203; calls by dose curve; further: nearly all actives have a fitted effect of over 55% in size; further: potency means the concentration at half of the fitted maximal effect)
Procedure, shortened: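 ATP content via CellTiter-Glo luminescence served as the viability measure. Cells: ARE-bla HepG2, 2,000 per well. Exposure: 16 hrs, 37C/5% CO2.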

[13] = target: Peroxisome proliferator-activated receptor delta (Homo sapiens) (UniProt Q03181); experiment: qHTS assay to identify small molecule agonists of the peroxisome proliferator-activated receptor delta (PPARd) signaling pathway (AID 743212; calls by dose curve)
Sequence of Peroxisome proliferator-activated receptor delta (Homo sapiens) (Q03181 whole entry, looked up): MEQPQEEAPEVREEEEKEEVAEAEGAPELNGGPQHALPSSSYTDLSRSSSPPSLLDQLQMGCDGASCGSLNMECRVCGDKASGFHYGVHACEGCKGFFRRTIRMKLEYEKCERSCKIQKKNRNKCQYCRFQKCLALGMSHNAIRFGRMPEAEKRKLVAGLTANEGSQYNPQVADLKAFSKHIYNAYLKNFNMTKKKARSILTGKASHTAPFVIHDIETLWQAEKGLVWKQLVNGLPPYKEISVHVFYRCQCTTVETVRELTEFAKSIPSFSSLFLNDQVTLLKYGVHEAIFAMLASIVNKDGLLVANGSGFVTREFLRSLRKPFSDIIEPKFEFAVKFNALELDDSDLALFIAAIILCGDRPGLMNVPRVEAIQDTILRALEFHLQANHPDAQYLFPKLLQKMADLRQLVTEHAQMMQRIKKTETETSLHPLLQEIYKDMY
Procedure, shortened: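 Beta-lactamase reporter readout: a ratiometric FRET signal from the LiveBLAzer substrate after 2 h at room temperature. Compound exposure at 37 °C in PPARδ-bla HEK293H cells driven by an upstream activator sequence.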

[14] = target: Bile acid receptor (Homo sapiens) (UniProt Q96RI1); experiment: qHTS assay to identify small molecule antagonists of the farnesoid-X-receptor (FXR) signaling pathway (AID 743217; active means well fitted inhibition curve with a large enough effect in the signal ratio in the repeat runs, not every such curve was filed as active; the % refers to the signal ratio; further: potency means the concentration at half of the fitted maximal effect)
Procedure, shortened: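 Test compounds are pin-transferred onto FXR-bla HEK 293T cells, then chenodeoxycholic acid is added at 50 uM final. After 16 h at 37 °C, LiveBLAzer B/G substrate is applied for 2 h at room temperature and fluorescence read.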

[15] = qHTS assay to identify small molecule antagonists of the farnesoid-X-receptor (FXR) signaling pathway - cell viability counter screen (AID 743221; active means well fitted cell-killing curve with a large enough effect in the repeat runs, not every such curve was filed as active; further: nearly all actives have a fitted effect of over 50% in size; further: potency means the concentration at half of the fitted maximal effect)
Procedure, shortened: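 Quantitative HTS of the Tox21 10K library run in parallel with the beta-lactamase reporter read. HEK 293T cells carrying a UAS-driven bla reporter got compound and 50 uM CDCA (final) for 16 h; ATP-based luminescence followed.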

[16] = target: Vitamin D3 receptor (Homo sapiens) (UniProt P11473); experiment: qHTS assay to identify small molecule antagonists of the vitamin D receptor (VDR) signaling pathway (AID 743223; active means well fitted inhibition curve with a large enough effect in the signal ratio in the repeat runs, not every such curve was filed as active; the % refers to the signal ratio; further: potency means the concentration at half of the fitted maximal effect)
Procedure, shortened: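 Fluorescence from LiveBLAzer B/G FRET substrate, read after 2 h at room temperature, reflects beta-lactamase reporter activity in VDR-bla cells treated 16 h at 37C with compounds and agonist 1alpha,25-dihydroxyvitamin D3 (3 nM final).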

[17] = target: Peroxisome proliferator-activated receptor gamma (Homo sapiens) (UniProt P37231); experiment: qHTS assay to identify small molecule antagonists of the peroxisome proliferator-activated receptor gamma (PPARg) signaling pathway (AID 743191; calls by dose curve; further: nearly all actives have a fitted effect of over 30% in size; further: potency means the concentration at half of the fitted maximal effect)
Procedure, shortened: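 Beta-lactamase reporter under UAS control in HEK293H PPARg-bla cells; compound treatment 17 h at 37C. Read-out: fluorescence intensity after 1 h room-temperature incubation with LiveBLAzer B/G FRET substrate.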

[18] = target: Peroxisome proliferator-activated receptor delta (Homo sapiens) (UniProt Q03181); experiment: qHTS assay to identify small molecule antagonists of the peroxisome proliferator-activated receptor delta (PPARd) signaling pathway (AID 743215; active means well fitted inhibition curve with a large enough effect in the signal ratio in the repeat runs, not every such curve was filed as active; the % refers to the signal ratio;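 further: cells stimulated with agonist L165041 at 300 nM final during compound exposure; series mostly up to about 62 µM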)
Procedure, shortened: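 Here, a reporter line (HEK293H, beta-lactamase under a UAS) measures PPARd signaling. Compounds are tested against agonist L165041 at 300 nM final concentration over 17 h at 37 C, with fluorescence read after substrate.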

[19] = qHTS assay to identify small molecule antagonists of the peroxisome proliferator-activated receptor delta (PPARd) signaling pathway - cell viability counter screen (AID 743213); further: nearly all actives have a fitted effect of over 50% in size; further: potency means the concentration at half of the fitted maximal effect
Procedure, shortened: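 Luminescence from CellTiter-Glo, added after the bla read and incubated 30 min at room temperature, gives viability of HEK293H PPARd-bla cells exposed to compounds for 17 h at 37 C with 300 nM L165041.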

Measured: Potency

COc1ccccc1OCCNCC(O)COc1cccc2[nH]c3ccccc3c12 (centres undefined)
active: [1] 21.1 µM | [6] 23.7 µM | [7] 26.6 µM
inactive: [2] | [3] | [4] | [5] | [8] | [9]

c1cc(OCC2CO2)cc(OCC2CO2)c1 (centres undefined)
active: [10] 48.2 µM
inactive: [11] | [12] | [4] | [13] | [14] | [7] | [15] | [9]

C=CC(C)(CCC=C(C)C)OC(=O)/C=C/c1ccccc1 (centres undefined)
not listed: [4] | [5] | [9] | [10] | [17] | [18] | [19]
inactive: all other assays above

C=CC(=C)CCC=C(C)C
inactive: [10] | [2] | [3] | [11] | [12] | [4] | [7] | [15] | [9]

O=C(c1ccccc1)c1cc(Cl)ccc1O
not listed: [1] | [6] | [13] | [16] | [18] | [19]
inactive: all other assays above

CC(C)OC(=O)c1cc(C(=O)OC(C)C)cc([N+](=O)[O-])c1
inactive: [10] | [2] | [12] | [4] | [15]

CCNc1nc(NC(C)CC)nc(OC)n1 (centres undefined)
not listed: [1] | [4] | [5] | [14] | [18] | [19]
inactive: all other assays above

C[C@]12CC[C@H]3C(=CCc4cc(O)ccc43)[C@@H]1CCC2=O
not listed: [1] | [4] | [6] | [14] | [16] | [17] | [19]
inactive: all other assays above

NCCCC(O)(P(=O)(O)O)P(=O)(O)O
inactive: [10] | [2] | [11] | [4] | [6] | [19] | [7] | [15] | [9] | [16]

CNC(=S)NN
active: [2] 19.3 µM | [4] 24.5 µM | [19] 11 µM | [16] 17.4 µM
inactive: [1] | [3] | [17] | [11] | [7]

CCCCCCOc1cc(C)c(O)c(C)c1C
active: [10] 49.2 µM
inactive: [2] | [3] | [13] | [19] | [18] | [7] | [9] | [16]

N#CSCSc1nc2ccccc2s1
inactive: [2] | [7]
active: [10] 27.3 µM | [11] 7.76 µM | [12] 30.6 µM | [19] 4.9 µM

CC(C)(c1cc(Br)c(OCCO)c(Br)c1)c1cc(Br)c(OCCO)c(Br)c1
active: [11] 17 µM | [12] 18.9 µM | [4] 17 µM | [6] 15.1 µM | [19] 42.7 µM | [7] 19.1 µM
inactive: [10] | [2] | [3] | [8]

C[C@@]12C(=O)OC(=O)[C@]1(C)C1CCC2O1
active: [10] 3.59 µM | [2] 0.569 µM | [12] 4.22 µM | [7] 11.9 µM
inactive: [4] | [5]

CCCOc1sc(C(=O)N2CCC(c3cc(CN)ccc3F)CC2)c(C)c1Br
active: [10] 44.5 µM | [2] 56 µM | [11] 17.9 µM | [12] 17.7 µM | [4] 40 µM | [7] 25.2 µM | [15] 50.4 µM

Cc1cc(Nc2ccc(O)cc2)ccc1N
inactive: [3] | [4] | [13] | [19] | [18] | [8] | [15] | [16]
active: [10] 24.2 µM | [11] 12.2 µM

CC(NCCC(c1ccccc1)c1ccccc1)c1ccccc1 (centres undefined)
inactive: [1] | [3] | [8] | [15] | [9]
active: [2] 26.6 µM | [12] 33.5 µM | [6] 29.8 µM | [7] 23.7 µM

C1CC(COCC2CO2)CCC1COCC1CO1 (centres undefined)
not listed: [4] | [8] | [10] | [11] | [16] | [18] | [19]
inactive: all other assays above

CCOC(=O)N1CCC(=C2c3ccc(Cl)cc3CCc3cccnc32)CC1
active: [11] 49 µM and 26.6 µM | [12] 30.6 µM | [6] 27.5 µM and 29.8 µM | [19] 43.6 µM | [7] 21.9 µM
inactive: [10] | [4] | [8] | [9]

Cc1ccc(N)cc1O
inactive: [11] | [12] | [5] | [19]
active: [1] 15.7 µM | [2] 61.1 µM | [17] 49 µM

C=C1C(C)(C)[C@@]2(Cl)C(Cl)[C@]1(Cl)C(Cl)(Cl)C2(Cl)Cl (some centres undefined)
inactive: [1] | [2] | [3] | [19] | [9]
active: [6] 38.2 µM | [7] 53.9 µM

COc1cccc(CCc2ccccc2OCC(CN(C)C)OC(=O)CCC(=O)O)c1 (centres undefined)
not listed: [1] | [2] | [3] | [6] | [11] | [15] | [17] | [19]
inactive: all other assays above

CN1[C@@H]2CC[C@H]1CC(OC(=O)C(CO)c1ccccc1)C2 (some centres undefined)
inactive: [10] | [2] | [11] | [4] | [6] | [19] | [7] | [15]

Nc1cc(Cl)c([N+](=O)[O-])cc1O
active: [10] 30.4 µM
not listed: [1] | [2] | [3] | [6] | [8] | [17]
inactive: all other assays above

Cc1c(-c2ccc(O)cc2)n(Cc2ccc(OCCN3CCCCCC3)cc2)c2ccc(O)cc12
active: [11] 29.8 µM | [6] 26.6 µM | [7] 29.8 µM | [15] 29.8 µM
inactive: [10] | [4]

CC(C(O)c1ccccc1)N(C)CCOC(c1ccccc1)c1ccccc1 (centres undefined)
inactive: [1] | [2] | [17] | [11] | [5] | [18] | [8] | [9] | [16]
active: [6] 29.8 µM | [19] 33.5 µM | [7] 15 µM

CCCN(CCc1cccs1)[C@H]1CCc2c(O)cccc2C1
inactive: [10] | [2] | [3] | [12] | [4] | [5] | [13] | [18] | [15]

Cc1c(C)n(Cc2ccccc2)c2ccc(C(=O)OCCN(C)C)cc12
inactive: [10] | [3] | [11] | [12] | [4] | [14] | [8] | [15] | [9] | [16]
active: [6] 26.6 µM

C/C=C/C(=O)Oc1c(CCCCCC(C)C)cc([N+](=O)[O-])cc1[N+](=O)[O-]
active: [10] 21.7 µM | [11] 6.16 µM | [12] 8.63 µM | [4] 24.5 µM | [19] 24.5 µM | [14] 24.5 µM | [15] 43.6 µM

CCN(CC)CCOC(=O)C1(C2CCCCC2)CCCCC1
not listed: [6] | [8] | [10] | [14] | [18]
inactive: all other assays above

— PubChem BioAssay (Tox21)
